The source of these data is US10344301, “Mutants of the bacteriophage lambda integrase” (AGENCY FOR SCIENCE, TECHNOLOGY AND RESEARCH).

The target in this assay is T1, I43F C2 integrase (Bacteriophage lambda, UniProt P03700 SEQ:1-356, I43F).
T1 sequence: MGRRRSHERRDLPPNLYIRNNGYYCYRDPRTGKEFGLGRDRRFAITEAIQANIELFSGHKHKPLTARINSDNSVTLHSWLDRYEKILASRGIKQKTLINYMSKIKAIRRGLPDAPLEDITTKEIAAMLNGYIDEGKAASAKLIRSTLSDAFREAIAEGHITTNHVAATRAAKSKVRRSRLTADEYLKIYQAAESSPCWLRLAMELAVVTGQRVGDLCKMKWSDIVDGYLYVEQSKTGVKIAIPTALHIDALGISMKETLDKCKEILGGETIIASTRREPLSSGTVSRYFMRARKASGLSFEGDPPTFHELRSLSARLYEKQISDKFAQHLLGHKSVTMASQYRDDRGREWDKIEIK
Description: IVT; E319G removed from C3. To be noted: tags: PURExpress IVT.

B1: attB ; attP (dsDNA ; dsDNA)
DNA 1: CTGCTTTTTTATACTAACTTG
DNA 2: CAAGTTAGTATAAAAAAGCAG
DNA 3: CAGCTTTTTTATACTAAGTTG
DNA 4: CAACTTAGTATAAAAAAGCTG
Take B1: the binding signal was ~3 fold reduced vs C3.

B2: attH4X ; attP4X (dsDNA ; dsDNA)
DNA 1: ACGCTTTATTTCATTAAGTTG
DNA 2: CAACTTAATGAAATAAAGCGT
DNA 3: CAGCTTTATTTCATTAAGTTG
DNA 4: CAACTTAATGAAATAAAGCTG
B2: the binding signal is ~3 fold reduced vs C3.

B3: attH ; attPH (dsDNA ; dsDNA)
DNA 1: CTGCTTTCTTATACCAAGTGG
DNA 2: CCACTTGGTATAAGAAAGCAG
DNA 3: CAGCTTTCTTATACCAAGTTG
DNA 4: CAACTTGGTATAAGAAAGCTG
Turning to B3, the binding signal was ~3 fold reduced vs C3.
